Read-out in test [1]: Tumor necrosis factor receptor superfamily member 6 (Homo sapiens) (UniProt P25445)
The test is described as follows: LTEA_HepaRG_FAS: Life Technologies and Expression Analysis (LTEA) Assay for Fas cell surface death receptor (FAS) using HepaRG (AID 2283447). The note with it: mRNA level, 48 h; actives raise or lower the signal. The method in brief:
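Differentiated HepaRG cells in serum-free induction medium were exposed 48 h to 8 half-log concentrations up to 100 uM in 0.5% DMSO, in duplicate. FAS mRNA was measured by qRT-PCR normalised to ACTB, GAPDH and POLR2A; bidirectional fit versus DMSO.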

Read-out in test [2]: Fatty acid synthase (Homo sapiens) (UniProt P49327)
The test is described as follows: LTEA_HepaRG_FASN: Life Technologies and Expression Analysis (LTEA) Assay for Fatty Acid Synthase (FASN) using HepaRG (AID 2283448).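 For AC50: differentiated human HepaRG liver cells in serum-free induction medium.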 The note with it: mRNA level, 48 h; actives raise or lower the signal. The essentials:
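Cells were plated, cultured 48 h, switched to serum-free induction medium, then dosed in duplicate (max 100 uM, half-log dilutions, 0.5% DMSO) for 48 h. RNA was then isolated and FASN quantified by qRT-PCR.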

Read-out in test [3]: Cyclin D2 (CCND2), CCND2 (gene 894)
The test is described as follows: LTEA_HepaRG_CCND2: Life Technologies and Expression Analysis (LTEA) Assay for Cyclin D2 (CCND2) using HepaRG (AID 2283449).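 Note: CCND2 transcript measured by TaqMan qRT-PCR and normalised to three housekeeping genes.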 Particulars: mRNA level, 48 h; actives raise or lower the signal. The method in brief:
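HepaRG, 48 h dosing, 8-pt half-log curve from 100 uM, 0.5% DMSO; duplicate wells. Readout: CCND2 transcript by microfluidic qRT-PCR, housekeeping-normalised; bidirectional fit vs DMSO baseline.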

Read-out in test [4]: Cyclin Dependent Kinase Inhibitor 1A (CDKN1A), CDKN1A (gene 1026)
Nature of the test: LTEA_HepaRG_CDKN1A: Life Technologies and Expression Analysis (LTEA) Assay for Cyclin Dependent Kinase Inhibitor 1A (CDKN1A) using HepaRG (AID 2283450). The note with it: mRNA level, 48 h; actives raise or lower the signal. The essentials:
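Read-out is CDKN1A mRNA by TaqMan qRT-PCR, normalized to three housekeeping genes and fitted in both directions against the DMSO baseline. Human HepaRG cells were treated 48 h with test chemicals up to 100 uM in half-log steps, 0.5% DMSO.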

Read-out in test [5]: catalase (CAT), CAT (gene 847)
Nature of the test: LTEA_HepaRG_CAT: Life Technologies and Expression Analysis (LTEA) Assay for catalase (CAT) using HepaRG (AID 2283452). The note with it: mRNA level, 48 h; actives raise or lower the signal. The essentials: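 HepaRG cells in serum-free induction medium, 0.5% DMSO vehicle, exposed 48 h in duplicate over 8 half-log concentrations from 100 uM. CAT mRNA measured by qRT-PCR, normalized to ACTB, GAPDH, POLR2A; bidirectional fit versus DMSO.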

Read-out in test [6]: flavin-containing dimethylaniline monooxygenases 3 (FMO3), FMO3 (gene 2328)
The test is described as follows: LTEA_HepaRG_FMO3: Life Technologies and Expression Analysis (LTEA) Assay for flavin-containing dimethylaniline monooxygenases 3 (FMO3) using HepaRG (AID 2283453).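 For AC50: differentiated human HepaRG liver cells in serum-free induction medium.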 Particulars: mRNA level, 48 h; actives raise or lower the signal. The essentials:
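FMO3 transcript quantified by TaqMan qRT-PCR against three housekeeping genes after 48 h chemical exposure of HepaRG cells. Eight-point half-log series, top 100 uM, 0.5% DMSO vehicle; phenobarbital 1mM induction control; up- or down-regulation fitted.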

Read-out in test [7]: Cytochrome P450 (CYP1A1), CYP1A1 (gene 1543)
The test is described as follows: LTEA_HepaRG_CYP1A1: Life Technologies and Expression Analysis (LTEA) Assay for Cytochrome P450 (CYP1A1) using HepaRG (AID 2283454). The note with it: mRNA level, 48 h; actives raise or lower the signal. The method in brief:
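HepaRG, 48 h post-plating switched to serum-free induction medium; 8-pt conc-response (top 100 uM, half-log, 0.5% DMSO), duplicates, 48 h. Lysis in RLT, TaqMan qRT-PCR for CYP1A1; gain or loss vs DMSO.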

Read-out in test [8]: Forkhead box O1 (FOXO1), FOXO1 (gene 2308)
Nature of the test: LTEA_HepaRG_FOXO1: Life Technologies and Expression Analysis (LTEA) Assay for Forkhead box O1 (FOXO1) using HepaRG (AID 2283456). Particulars: mRNA level, 48 h; actives raise or lower the signal. The method in brief: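 HepaRG, 48 h exposure, 8-pt half-log series from 100 uM in 0.5% DMSO, duplicates; Fluidigm qRT-PCR mRNA, housekeeping-normalised; bidirectional fit vs DMSO baseline.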

Read-out in test [9]: growth arrest and DNA damage 45 (GADD45A), GADD45A (gene 1647)
The test is described as follows: LTEA_HepaRG_GADD45A: Life Technologies and Expression Analysis (LTEA) Assay for growth arrest and DNA damage 45 (GADD45A) using HepaRG (AID 2283458). The note with it: mRNA level, 48 h; actives raise or lower the signal. The method in brief: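 Transcript induction or loss, quantified by TaqMan qRT-PCR against three housekeeping genes, is the read-out. HepaRG cells received chemicals for 48 h across eight half-log concentrations from 100 uM in 0.5% DMSO; gain and loss fitted relative to DMSO.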

Read-out in test [10]: Forkhead box O3 (FOXO3), FOXO3 (gene 2309)
Nature of the test: LTEA_HepaRG_FOXO3: Life Technologies and Expression Analysis (LTEA) Assay for Forkhead box O3 (FOXO3) using HepaRG (AID 2283459). The note with it: mRNA level, 48 h; actives raise or lower the signal. The method in brief: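 qRT-PCR readout of FOXO3 transcript, normalized to three housekeeping genes (ACTB, GAPDH, POLR2A); gain or loss fitted against 0.5% DMSO vehicle. HepaRG cells, 48 h chemical exposure, 8-point half-log series, top 100 uM.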

Read-out in test [11]: ABC Transporter (ABCB1), ABCB1 (gene 5243)
Nature of the test: LTEA_HepaRG_ABCB1: Life Technologies and Expression Analysis (LTEA) Assay for ABC Transporter (ABCB1) using HepaRG (AID 2283460). The note with it: mRNA level, 48 h; actives raise or lower the signal. The method in brief: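 HepaRG, 48 h exposure, 8-pt half-log series from 100 uM, 0.5% DMSO vehicle, duplicates. Readout: ABCB1 transcript by Fluidigm TaqMan qRT-PCR, housekeeping-normalized; bidirectional curve fit vs DMSO baseline.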

Test [12] is described as follows: CEETOX_H295R_CORTIC: CeeTox H295R High-throughput Steroidogenesis Assay for Corticosterone (CORTIC) (AID 2283437).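 Note: corticosterone secreted into medium quantified by mass spectrometry.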 Particulars: actives raise or lower the signal. The essentials: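 48 h forskolin (10 uM) prestim, then 48 h chemical exposure, final DMSO 0.1%. Readout: corticosterone in medium by LC-MS/MS after MTBE extraction. Gain/loss fit vs DMSO; MTT viability in same wells.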

A short description of test [13]: CEETOX_H295R_CORTISOL: CeeTox H295R High-throughput Steroidogenesis Assay for Cortisol (AID 2283438). Particulars: actives raise or lower the signal. The essentials:
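Cortisol synthesis by H295R cells is measured 48 h after chemical dosing, following a 48 h stimulation with 10 uM forskolin. Hormone is extracted and quantified by HPLC-MS/MS, and activity is fitted bidirectionally against the DMSO control.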

Test [14] in a line: CEETOX_H295R_DOC: CeeTox H295R High-throughput Steroidogenesis Assay for DOC (AID 2283439). The note with it: actives raise or lower the signal. The essentials:
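Steps: seed H295R, adhere overnight; 10 uM forskolin 48 h; replace with chemical medium (0.1% DMSO) 48 h; collect medium, MTBE extraction, HPLC-MS/MS for DOC. Viability then checked by MTT; cytotoxic chemicals diluted until viability ≥70%.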

A short description of test [15]: CEETOX_H295R_ESTRADIOL: CeeTox H295R High-throughput Steroidogenesis Assay for Estradiol (AID 2283440).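 Note: estradiol secreted into medium quantified by LC-MS/MS after dansyl derivatisation.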 The note with it: actives raise or lower the signal. The essentials: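 Estradiol secreted into the medium was measured by tandem mass spectrometry after liquid-liquid extraction and dansylation. Human H295R cells had been forskolin-primed (10 uM, 48 h) before a 48 h chemical exposure with 0.1% DMSO.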

Test [16] can be described thus: CEETOX_H295R_ESTRONE: CeeTox H295R High-throughput Steroidogenesis Assay for Estrone (AID 2283441).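 For AC50: human adrenal H295R cells prestimulated with forskolin for two days.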 Particulars: actives raise or lower the signal. The essentials:
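Estrone secreted into medium quantified by LC-MS/MS after dansyl chloride derivatization, following 48 h chemical exposure (0.1% DMSO final) of forskolin-prestimulated (10 uM, 48 h) H295R cells; gain or loss fitted against DMSO; MTT viability in same wells.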

Test [17] in a line: CEETOX_H295R_PROG: CeeTox H295R High-throughput Steroidogenesis Assay for Progesterone (PROG) (AID 2283442).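 For AC50: human H295R adrenal cells primed with 10 µM forskolin before dosing; progesterone secreted into medium by H295R cells measured by HPLC-MS/MS.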 Particulars: actives raise or lower the signal. The essentials:
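Steps: seed H295R cells and let them adhere overnight; prime 48 h with 10 uM forskolin; dose with compound in DMSO at 0.1% final for 48 h; extract medium steroids with MTBE; measure progesterone by LC-MS/MS. MTT viability was run in the same wells.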

Read-out in test [18]: Cyclin D1 (CCND1), CCND1 (gene 595)
The test is described as follows: LTEA_HepaRG_CCND1: Life Technologies and Expression Analysis (LTEA) Assay for Cyclin D1 (CCND1) using HepaRG (AID 2283451). Particulars: mRNA level, 48 h; actives raise or lower the signal. The method in brief: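 HepaRG plated 48 h, medium switched to serum-free induction medium, chemicals added in duplicate (top 100 uM, half-log steps, 0.5% DMSO) for 48 h, cells lysed, RNA measured by TaqMan qRT-PCR.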

Read-out in test [19]: CFLAR gene, CFLAR (gene 8837)
Nature of the test: LTEA_HepaRG_CFLAR: Life Technologies and Expression Analysis (LTEA) Assay for CFLAR gene using HepaRG (AID 2283455). Particulars: mRNA level, 48 h; actives raise or lower the signal. The essentials:
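qRT-PCR read-out (Fluidigm/TaqMan) of CFLAR mRNA, normalized to three housekeeping genes, in differentiated human HepaRG cells after 48 h chemical exposure; 8-point half-log series from 100 uM in 0.5% DMSO; bidirectional curve fitting versus DMSO.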

Test [20] in a line: CEETOX_H295R_TESTO: CeeTox H295R High-throughput Steroidogenesis Assay for Testosterone (TESTO) (AID 2283457). The note with it: actives raise or lower the signal. The method in brief: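 H295R, passage ≤10, 48 h dosing; media extracted with MTBE → HPLC-MS/MS for testosterone; 7-pt standard curve sets LLOQ/ULOQ; bidirectional fit vs DMSO; MTT viability same wells.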

The results in this text go back to PubChem BioAssay (EPA / NIEHS).

For orientation: AC50 means the midpoint of the concentration-response curve, whichever way the signal moves.

The source made the active and inactive calls. Rule for the calls: active = hit-call score of the fitted dose curve at least 0.9, where 1 is the maximum; inactive = score below 0.9.

Sequence of Fatty acid synthase (Homo sapiens) (P49327 whole entry, looked up): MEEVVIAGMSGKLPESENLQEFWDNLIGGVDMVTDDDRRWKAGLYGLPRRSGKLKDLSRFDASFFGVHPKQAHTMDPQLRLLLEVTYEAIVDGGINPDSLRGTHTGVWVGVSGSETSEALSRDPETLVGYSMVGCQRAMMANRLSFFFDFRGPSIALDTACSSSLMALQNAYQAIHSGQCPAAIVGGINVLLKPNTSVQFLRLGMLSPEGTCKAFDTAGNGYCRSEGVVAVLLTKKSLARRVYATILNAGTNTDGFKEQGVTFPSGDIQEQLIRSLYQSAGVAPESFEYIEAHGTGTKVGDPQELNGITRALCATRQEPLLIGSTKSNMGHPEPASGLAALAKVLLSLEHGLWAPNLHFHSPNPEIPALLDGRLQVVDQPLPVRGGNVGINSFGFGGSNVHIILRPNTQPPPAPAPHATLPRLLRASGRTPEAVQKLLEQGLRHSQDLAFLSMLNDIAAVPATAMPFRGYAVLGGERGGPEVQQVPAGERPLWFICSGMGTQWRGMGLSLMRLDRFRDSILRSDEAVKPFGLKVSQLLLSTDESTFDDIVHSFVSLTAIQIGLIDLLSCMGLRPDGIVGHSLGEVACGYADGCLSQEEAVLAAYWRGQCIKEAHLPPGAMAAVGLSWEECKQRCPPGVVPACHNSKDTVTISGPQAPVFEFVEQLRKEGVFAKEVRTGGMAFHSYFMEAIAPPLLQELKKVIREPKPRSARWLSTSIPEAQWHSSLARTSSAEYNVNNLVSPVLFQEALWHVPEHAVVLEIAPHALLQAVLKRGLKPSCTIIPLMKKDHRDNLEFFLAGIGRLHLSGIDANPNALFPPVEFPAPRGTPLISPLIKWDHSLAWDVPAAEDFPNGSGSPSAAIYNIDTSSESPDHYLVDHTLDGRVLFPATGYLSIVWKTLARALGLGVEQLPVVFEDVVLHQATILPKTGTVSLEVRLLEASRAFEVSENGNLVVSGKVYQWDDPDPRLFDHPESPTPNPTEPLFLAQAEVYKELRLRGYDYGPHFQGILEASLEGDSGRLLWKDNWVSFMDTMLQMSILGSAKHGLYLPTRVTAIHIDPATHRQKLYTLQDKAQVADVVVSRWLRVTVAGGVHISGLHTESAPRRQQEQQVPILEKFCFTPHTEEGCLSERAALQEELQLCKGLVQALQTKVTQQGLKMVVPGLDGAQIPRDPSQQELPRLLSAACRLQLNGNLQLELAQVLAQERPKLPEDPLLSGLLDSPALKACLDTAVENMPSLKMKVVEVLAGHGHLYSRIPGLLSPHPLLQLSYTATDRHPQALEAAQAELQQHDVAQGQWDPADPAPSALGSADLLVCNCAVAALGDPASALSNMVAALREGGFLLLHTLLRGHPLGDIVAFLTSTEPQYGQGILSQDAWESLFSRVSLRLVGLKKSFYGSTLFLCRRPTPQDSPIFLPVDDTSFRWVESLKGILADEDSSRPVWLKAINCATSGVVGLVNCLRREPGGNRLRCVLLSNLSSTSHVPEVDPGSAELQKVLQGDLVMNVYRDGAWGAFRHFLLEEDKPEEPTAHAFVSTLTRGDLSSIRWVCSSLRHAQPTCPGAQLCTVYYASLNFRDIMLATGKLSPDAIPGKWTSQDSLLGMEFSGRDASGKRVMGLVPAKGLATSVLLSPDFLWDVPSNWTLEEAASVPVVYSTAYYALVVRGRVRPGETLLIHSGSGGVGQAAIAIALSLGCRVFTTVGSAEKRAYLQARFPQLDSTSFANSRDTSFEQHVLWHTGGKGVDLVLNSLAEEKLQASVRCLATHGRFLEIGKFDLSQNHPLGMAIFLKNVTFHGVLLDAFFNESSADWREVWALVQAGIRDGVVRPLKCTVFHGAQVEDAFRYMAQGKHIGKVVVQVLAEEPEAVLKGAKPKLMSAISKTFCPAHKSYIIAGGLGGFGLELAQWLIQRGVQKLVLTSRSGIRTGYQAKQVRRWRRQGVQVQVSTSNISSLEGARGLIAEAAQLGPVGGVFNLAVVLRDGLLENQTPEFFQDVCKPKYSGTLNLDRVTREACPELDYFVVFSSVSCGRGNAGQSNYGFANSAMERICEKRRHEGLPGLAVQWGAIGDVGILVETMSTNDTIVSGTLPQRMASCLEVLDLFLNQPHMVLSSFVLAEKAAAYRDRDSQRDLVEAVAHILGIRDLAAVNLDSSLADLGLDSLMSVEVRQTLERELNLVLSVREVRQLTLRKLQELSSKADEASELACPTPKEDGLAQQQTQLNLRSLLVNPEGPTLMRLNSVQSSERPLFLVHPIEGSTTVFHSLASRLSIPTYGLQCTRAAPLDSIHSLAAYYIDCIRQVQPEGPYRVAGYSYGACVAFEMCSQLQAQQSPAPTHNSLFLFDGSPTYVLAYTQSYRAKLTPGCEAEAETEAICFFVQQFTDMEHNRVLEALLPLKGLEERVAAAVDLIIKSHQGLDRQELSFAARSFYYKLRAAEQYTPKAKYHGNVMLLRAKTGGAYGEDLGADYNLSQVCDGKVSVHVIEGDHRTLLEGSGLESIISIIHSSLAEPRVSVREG

Consider `OCCNCCO`, for which the result in test [1], in [3], in [4], in [6], in test [7] and in [8] was inactive. For the same compound, the call in test [9], in test [10] and in [11] was inactive. The AC50 in test [2] was 9.92 µM (active); in [5], 50 µM (active).
In the case of `C[C@@H](Oc1ccc(CNC(=O)c2cccnc2Oc2ccc3c(c2)OCO3)c(F)c1)C(=O)O`, the compound was classed as inactive in [12], in test [13], in test [14], in test [15], in test [17] and in [1]. For the same compound, the compound was classed as inactive in [2], in [3], in [4], in [5], in [6] and in test [8]. Besides, the compound was called inactive in test [9], in test [10] and in test [11]. Further, the AC50 in [16] was 0.128 µM (active).
On to `CCCCCCCCN(C)C`, for which the call in test [12], in test [13], in test [14], in test [17], in test [1] and in test [3] was inactive. The outcome in test [4], in test [18], in [5], in [6], in test [19] and in test [8] was inactive. Also, the compound was classed as inactive in [9], in test [10] and in [11].
As to `c1ccc2ncccc2c1`, the outcome in test [1], in [2], in test [3], in test [4], in [18] and in test [5] was inactive. The compound was called inactive in [6], in test [8], in [9], in [10] and in [11]. Also, the AC50 in test [7] is 83.2 µM (active).
As for `C=CCc1cc(S(=O)(=O)c2ccc(O)c(CC=C)c2)ccc1O`, the AC50 in [12] is 0.0971 µM (active); in test [13] it was 5.57 µM (active); in [14], 0.673 µM (active); in [17] it was 0.351 µM (active); in test [5], 71.6 µM (active); in test [6], 76.9 µM (active). In addition, the AC50 in test [8] was 79.6 µM (active); in test [10], 84.9 µM (active); in test [11] it was 89.1 µM (active). Also, the compound was called inactive in test [15], in test [16], in test [1], in test [4], in [7] and in [20]. Moreover, in [9], the result was inactive.
For `CCCCCCOC(=O)CC(CC(=O)OCCCCCC)(OC(=O)CCC)C(=O)OCCCCCC`, the call in [1], in [2], in test [3], in test [4], in [18] and in test [5] was inactive. The compound was called inactive in [6], in test [8], in test [9], in [10] and in [11].
With `OCc1c[nH]c2ccccc12`, the compound was classed as inactive in test [15], in test [16], in [17] and in test [20].
On to `CC[C@H](C)C(=O)O[C@H]1C[C@H](O)C=C2C=C[C@H](C)[C@H](CC[C@@H](O)C[C@@H](O)CC(=O)O)[C@H]21`, for which the AC50 was 6.77 µM (active) in test [12], 2.7 µM (active) in test [14] and 0.949 µM (active) in [17]. In addition, the result in [13], in test [15], in test [16], in [1], in test [3] and in test [4] was inactive. Moreover, the compound was classed as inactive in test [5], in test [6], in test [8], in test [9], in test [10] and in test [11].
